# Assay outcomes as filed in PubChem BioAssay.
# Shiga inhibitor – Shiga toxin inhibition; Vero cells, Shiga toxin protein synthesis inhibition reporter; inhibition, % at 38.7 µM; actives 9.2% (n = 290,000); AID 2315; in the data active means inhibition mostly above about 28%, no sharp cut-off; inactive means mostly below about 43%; further: 0% is about no effect
# MARV entry inh – Marburg virus entry inhibition; actives 1.8% (n = 300,000); AID 540276; Potency, µM (doses to about 37.8 µM), inactives show top-dose activity change, negative = inhibition, hits mostly inhibitors; Marburg virus pseudotyped entry inhibition, cell reporter; calls by dose curve; tested in HEK293 cells; further: potency means the concentration at half of the fitted maximal effect; on the % scale 0 is the no-effect control and ±100 the full control effect
# Lassa entry inh – Lassa virus entry inhibition; Potency, µM (doses to about 37.9 µM), for the others: top-dose activity change, negative = inhibition, hits mostly inhibitors; actives 1.2% (n = 300,000); Lassa virus pseudotype entry inhibition, cell reporter; AID 540256; calls by dose curve; tested in HEK293 cells; further: potency means the concentration at half of the fitted maximal effect; on the % scale 0 is the no-effect control and ±100 the full control effect; nearly all actives have a fitted effect of over 50% in size
# FMDV antiviral – foot and mouth disease virus antiviral activity; FMDV antiviral cell-based qHTS; Potency, µM (doses to about 57.9 µM), for inactives: top-dose activity change, negative = inhibition, most hits filed as inhibitors; actives 1.2% (n = 410,000); AID 1159524; calls by dose curve; tested in HEK293T cells; further: read-out not given here; potency means the concentration at half of the fitted maximal effect; on the % scale 0 is the no-effect control and ±100 the full control effect; nearly all actives have a fitted effect of over 45% in size
# HCV inhibitor – inhibitors of hepatitis C virus infection. Potency, µM (doses to about 41.8 µM), without a hit: at the top dose activity change, negative = inhibition, hits mostly inhibitors. Huh7.5.1 HCVcc-Cre infection, luciferase reporter, 44 h. AID 651820. actives 3.4% (n = 340,000); further: potency means the concentration at half of the fitted maximal effect; on the % scale 0 is the no-effect control and ±100 the full control effect
#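 HCVcc-Cre virus at an moi near 0.5 was added right after compound to cells cultured 4 h from seeding (1,000 cells/well). Luciferase activity was determined 44 h later, 15 min after substrate addition at RT.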
# Cycloheximide cs – counter-screen for Shiga toxin inhibitors: cycloheximide protein synthesis inhibition; AID 2314; actives 12% (n = 300,000); cell reporter, cycloheximide protein synthesis inhibition counterscreen; max response, %; in the data active means max response mostly above about 13%, no sharp cut-off; inactive means mostly below about 14%; further: read at 38.3 µM for the half of the compounds with a filed dose; 0% is about no effect
# HCV inh confirm – confirmation of hepatitis C virus inhibitors. HCVcc-Cre infectious virus cell assay, luciferase, inhibition. shares compounds with HCV inhibitor. actives 78% (n = 640). Potency, µM (highest dose often 41.8 µM), for the others: at the top dose activity, negative = inhibition, hits mostly inhibitors. AID 720575; further: potency means the concentration at half of the fitted maximal effect; nearly all actives have a fitted effect of over 80% in size
# HCV cytotox – toxic to HCV host cells, flagging false HCV inhibitors; HCV host cell line cytotoxicity counterscreen; Potency, µM (highest dose often 41.8 µM), for the others: top-dose activity change, negative = cytotoxicity, usual class: inhibitors; shares compounds with HCV inhibitor; actives 22% (n = 640);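 further: potency means the concentration at half of the fitted maximal effect; 44 h compound exposure; on the % scale 0 is the no-effect control and ±100 the full control effect; nearly all actives have a fitted effect of over 55% in size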
# Numbers without * were called inactive; u = inconclusive; x = no result shown; [ ] = another dose, or the depositor's remark. An excerpt weighted towards active compounds, which were near 13% of everything screened. Unless noted, the call rests on the fitted dose curve; in most records, active means well fitted curve in the direction sought with a large enough effect; inconclusive means small, poorly fitted or top-dose-only effect, or another doubt; inactive means no such curve, though single readings can be large; an effect the other way counts as inactive or inconclusive.
SMILES,Shiga inhibitor,MARV entry inh,Lassa entry inh,FMDV antiviral,HCV inhibitor,Cycloheximide cs,HCV inh confirm,HCV cytotox
COc1ccccc1/C=C/C1(C(=O)NC2CCCC2)CC(=O)N1c1ccc(C)cc1 (stereo unspecified),-9.9,u,-27.5%,-20.7%,u,-3.6,x,x
COC(=O)C1=C(c2ccc(S(C)(=O)=O)cc2)C[C@@H]2CC[C@H]1N2C(=O)NCc1ccc(F)cc1,x,x,x,-16.2%,u,x,x,x
O=C(NCc1ccc2c(c1)OCO2)C1CCN(C(=O)Nc2ccc(Cl)cc2)CC1,-22.1,24.6%,7.1%,-0.1%,u,-6.1,12.5µM*,-1.0%
O=c1c2ccccc2[nH]c(=S)n1Cc1ccccc1Cl,-2.5,10.1%[46.1 µM],-9.0%[46.1 µM],-3.6%,9.5%,-1.7,x,x
O=C(CSc1nc(O)cc(=O)n1-c1ccccc1)NC1CCCCC1,26.8,9.0%,-18.9%,-20.6%,3.5%,2.7,x,x
COc1cccc(C(=O)N(C)Cc2c(C)nn(C3CCS(=O)(=O)C3)c2C)c1 (stereo unspecified),x,x,x,u,14.2%,x,x,x
Nc1nonc1-n1nnc(C(=O)N/N=C/c2ccc(Cl)cc2Cl)c1CN1CCCC1,1.7,3.3%[46.1 µM],2.2%,-12.6%,13.6%,4.5,x,x
CSc1nc2nc(C)cc(-c3ccccc3)n2n1,-1.3,4.4%,11.3%,-22.0%,7.94µM*,-0.9,u,15.1%
CCOc1cc(CNCCc2ccc(S(N)(=O)=O)cc2)cc(Cl)c1OCc1ccccc1,-10.1,u,u,20µM*,1.58µM*,8.7,4.45µM*,12.5µM*
CCCCNC(=O)c1cn(C)c2ccc(S(=O)(=O)N3CCCC3)cc2c1=O,5.2,2.6%[46.1 µM],9.7%[46.1 µM],0.7%,3.3%,-4.1,x,x
Cc1cnc[nH]1,x,x,x,-16.3%,-60.7%,x,8.6%,-6.5%
Cc1ccc(Oc2ccc(S(=O)(=O)NCC(C)(C)N3CCOCC3)cc2)cc1,-6.9,u,u,-26.7%,u,-1.9,x,x
O=C(Nc1ccn(Cc2ccccc2F)n1)c1ccc(COc2ccc(Br)cc2)cc1,14.3,7.3µM*,-29.4%,u,6.31µM*,7.4,4.45µM*,-72.4%
NC(Cc1ccccc1)c1csc(Nc2ccccn2)n1 (stereo unspecified),x,x,x,13.8%,x,x,x,x
O=C(C[C@@H]1C/C=C\C[C@@H](NC(=O)OCC2c3ccccc3-c3ccccc32)C(=O)OCCNC1=O)N[C@@H](CO)Cc1ccccc1,x,x,x,-17.3%,1.78µM*,x,u,-13.0%
CCOc1ccc2nc(SCC(=O)NCc3ccc4c(c3)OCO4)[nH]c2c1,-8.0,8.5%,-11.1%,-19.0%,3.98µM*,-1.2,u,-17.1%
O=C(NCCNC(=O)c1ccccc1[N+](=O)[O-])c1ccccc1[N+](=O)[O-],x,1.3%,6.6%,-13.1%,12.9%,x,x,x
COc1ccc(CCNc2ncnc3[nH]ncc23)cc1OC,-8.9,u,-26.4%,17.8µM*,u,8.3,8.87µM*,-21.2%
Cc1nc2nc(C)n(CCN3CCOCC3)c(=O)c2c(-c2cccc([N+](=O)[O-])c2)c1C(=O)CCCCCCCCCCN1CCC(c2ccccc2)(c2ccccc2)CC1,x,0.501µM*,u,25.1µM*,u,x,14.1µM*,u
O=C(NCCCN1CCOCC1)/C(=C/c1ccc(-c2cccc([N+](=O)[O-])c2)o1)NC(=O)c1ccccc1,x,x,x,-25.9%,x,x,x,x
O=C(Nc1ccc(S(=O)(=O)Nc2ncccn2)cc1)C(F)(F)F,-13.8,9.6%[46.1 µM],-0.1%[46.1 µM],0.1%,-7.8%,-2.0,x,x
Cc1cc(=O)oc2c3c(cc(OCC(=O)Nc4ccc(CCO)cc4)c12)OC(C)(C)CC3,1.1,x,x,-20.5%,0.708µM*,-2.2,22.3µM*,30.5%
Cc1cc(C)c(S(=O)(=O)Nc2ccc(-c3cn4ccccc4n3)cc2)c(C)c1,15.3,u,-2.4%,0.0%,u,15.3,22.3µM*,-14.4%
Cc1c(CCOC(=O)CC23CC4CC(CC(C4)C2)C3)sc[n+]1CC(=O)c1ccc(Br)cc1,-18.3,-10.5%,-18.8%,-22.1%,9.9%,2.5,x,x
COc1ccc(NC(=O)c2ccccc2OCc2c(C)noc2C)cc1OC,-7.3,-4.6%,5.1%,-14.3%,u,1.8,u,15.0%
CCn1c(Cl)c(C=O)s/c1=N\S(=O)(=O)c1ccccc1,-39.0,x,x,u,3.16µM*,-8.7,19.9µM*,11.2µM*
